From PubChem BioAssay AID489039 (National Center for Advancing Translational Sciences (NCATS), 2010)
Records with an inconclusive call do not appear. Where a call stands in place of a potency, no number is given. Activity calls are given as the source filed them. Calls follow the shape of the dose curve; as a rule, active = well fitted inhibition curve with a large enough effect; inconclusive = small, poorly fitted or top-dose-only effect, or effect the other way; inactive = no such curve, though single readings can be large or run the other way.

target: Nuclear receptor ROR-alpha (Homo sapiens) (UniProt P35398); test: ROR alpha selectivity assay for inhibitors of ROR gamma transcriptional activity; details: Drosophila S2 Gal4-RORalpha UAS-luciferase, 20 h; series mostly up to 92.2 µM
Excerpt: NIH Molecular Libraries Probe Production Network [MLPCN] NIH Chemical Genomics Center [NCGC] MLPCN Grant: R03 DA026211-01 Assay Provider: Dan Littman, New York University Assay Overview: The retinoic acid-related orphan receptor (ROR) gamma is a transcription factor that has a central role in the differentiation of Th17 cells, a subset of T helper cells that secrete the inflammatory cytokines IL-17A, IL-17F, and IL-22. Th17 cells have been implicated in graft versus host disease, autoimmune disease and asthma. RORgamma is induced in naive T helper cells in the presence of TGF-beta combined with IL-6, IL-21, or IL-23, and thereafter directs the expression of the Th17 lineage cytokines. To identify nonselective inhibitors, a Drosophila Schneider cell line was stably transfected with two vectors: a gene expressing a fusion of the Gal4 DNA binding domain and the transactivation domain of the ROR alpha, under the control of the metallothionine promoter and a Photinus luciferase reporter regulated by the Gal4 binding site enhancer, UAS. […] Small molecule inhibitors that inhibit RORgamma and RORalpha, or components common to both, will be active in both assays and thus scored as nonselective.
Assay Protocol Summary: For screening, 600 cells in 4 uL/well were dispensed into white solid 1536-well plates (Grenier) using a solenoid-based dispenser. Following transfer of 23 nL compound or DMSO vehicle by a pin tool, the plates were incubated 1 hr at ambient temperature, and 1 uL/well copper sulfate (700 uM final concentration) was added. The plates were centrifuged 15 s at 1000 RPM and incubated 20 hr at ambient temperature. After addition of 1.5 uL Photinus luciferase detection reagent, the plates were incubated 10 min at ambient temperature and then read by an ViewLux (Perkin Elmer) to detect luminescence.

| SMILES | Potency |
| --- | --- |
| COc1cc(O)c(C(CC(=O)N2CCC(c3ccccc3)CC2)c2ccc3c(c2)OCO3)c(OC)c1 (stereo not given) | inactive |
| COc1ccc(C(CC(=O)N2CCCC(C)C2)c2c(O)cc(OC)cc2OC)cc1 (stereo not given) | inactive |
| Cc1cc(C)n(-c2nc(SCC(=O)O)c3c4c(sc3n2)CCCC4)n1 | 18.2 µM (active) |
| COCC1CCCCN1C(=O)c1cc(COc2ccc3ncccc3c2)on1 (stereo not given) | 14.4 µM (active) |
| COc1cc(O)c(C(CC(=O)N2CCCC2)c2ccc3c(c2)OCO3)c(OC)c1 (stereo not given) | inactive |
| COc1ccccc1C(CC(=O)N1C[C@H](C)C[C@H](C)C1)c1ccccc1 (stereo not given in full) | 51.2 µM (active) |
| O=C(CCCN1C(=O)/C(=C/c2ccccc2Cl)SC1=S)Nc1cccnc1 | 1.82 µM (active) |
| COc1cc(O)c(C(CC(=O)N2CCC[C@@H](C)C2)c2ccc3c(c2)OCO3)c(OC)c1 (stereo not given in full) | inactive |
| O=C(/C=C/c1ccc(S(=O)(=O)N2CCOCC2)cc1)NC(=S)Nc1ccc(N2CCOCC2)cc1 | 14.4 µM (active) |
| COc1cc(OC)c(C(CC(=O)N2CCCC(C)C2)c2ccc3c(c2)OCO3)c(OCc2ccccc2)c1 (stereo not given) | 20.4 µM (active) |
| CC1CCCN(C(=O)CC(c2ccc3c(c2)OCO3)c2cc(C(C)C)ccc2O)C1 (stereo not given) | inactive |
| COc1cc(OC)c(C(c2ccccc2)C(C)(C)C(=O)N2CC(C)CC(C)C2)c(OC)c1 (stereo not given) | 16.2 µM (active) |
| COc1cc(O)c(C(CC(=O)NCC2CCCCC2)c2ccc3c(c2)OCO3)c(OC)c1 (stereo not given) | inactive |
| COc1cc(O)c(C(CC(=O)N2CCCC(C)C2)c2ccccc2OC)c(OC)c1 (stereo not given) | inactive |
| COc1cc(O)c(C(CC(=O)N2CCCC(C#N)C2)c2ccc3c(c2)OCO3)c(OC)c1 (stereo not given) | inactive |
| COc1cc(O)c(C(CC(=O)Nc2cccc3ccccc23)c2ccc3c(c2)OCO3)c(OC)c1 (stereo not given) | inactive |
| COc1ccc(CNC(=O)[C@H](Cc2ccccc2)NC(=O)C2CCN(C(=O)[C@@H]3CCCN3C(=O)OC(C)(C)C)CC2)cc1 | inactive |
| COc1cc(O)c(C(CC(=O)NC2CCC(C)CC2)c2ccc3c(c2)OCO3)c(OC)c1 (stereo not given) | inactive |
| COc1ccc(-c2c[n+]3c(n2-c2ccc(C)cc2)CCCCC3)cc1 | 10.2 µM (active) |
| CC1CCCN(C(=O)CC(c2ccc3c(c2)OCO3)c2ccc(O)cc2O)C1 (stereo not given) | inactive |

| SMILES | Potency |
| --- | --- |
| COc1cc(O)c(C(CC(=O)N2CC(C)NC(C)C2)c2ccc3c(c2)OCO3)c(OC)c1 (stereo not given) | inactive |
| COc1cc(O)c(C(CC(=O)N2CCCCC2C)c2ccc3c(c2)OCO3)c(OC)c1 (stereo not given) | inactive |
| COc1cc(O)c(C(CC(=O)N2CCC(C)CC2)c2ccc3c(c2)OCO3)c(OC)c1 (stereo not given) | inactive |
| COc1cc(C)nc(-n2nc(C)cc2OC)n1 | 8.12 µM (active) |
| O=C(CCCOc1ccccc1)Nc1nc2ccccc2[nH]1 | 14.4 µM (active) |
| COc1cc(O)c(C(CC(=O)NC2CCCc3ccccc32)c2ccc3c(c2)OCO3)c(OC)c1 (stereo not given) | inactive |
| Cc1nn(-c2cc(C)c3ccccc3n2)c2c1C1C(C2)C1(C)C (stereo not given) | 8.12 µM (active) |
| CC(C)(C)c1ccc(S(=O)(=O)Nc2ccc(C(O)(C(F)(F)F)C(F)(F)F)cc2)cc1 | 18.2 µM (active) |
| COC(=O)c1ccc(OCC(=O)c2ccc(O)cc2O)cc1 | 0.0575 µM (active) |
| COc1cc(O)c(C(CC(=O)N2CCCC(C)C2)c2ccc(C(C)C)cc2)c(OC)c1 (stereo not given) | 36.3 µM (active) |
| COc1cc(O)c(C(CC(=O)N2CCCCC2)c2ccc3c(c2)OCO3)c(OC)c1 (stereo not given) | inactive |
| COc1cc(O)c(C(CC(=O)N2CCCC(C)C2)c2ccc(-c3ccccc3)cc2)c(OC)c1 (stereo not given) | inactive |
| COc1ccc2nc(NNC(=O)COc3ccccc3)sc2c1 | 6.45 µM (active) |
| COCOc1cc(OC)cc(OC)c1C(CC(=O)N1CC(C)CC(C)C1)c1ccc2c(c1)OCO2 (stereo not given) | inactive |
| CC1CCCN(C(=O)CC(c2ccccc2)c2ccccc2O)C1 (stereo not given) | inactive |
| C[C@@H]1[C@H](C)CC[C@]2(C(=O)O)CC[C@]3(C)C(=CC[C@@H]4[C@@]5(C)CC[C@H](O)C(C)(C)[C@H]5CC[C@]43C)[C@@H]12 | 18.2 µM (active) |
| COCC1CCCN(C(=O)CC(c2ccc3c(c2)OCO3)c2c(O)cc(OC)cc2OC)C1 (stereo not given) | inactive |
| COc1ccc(C(CC(=O)N2CCCC(C)C2)c2ccccc2)cc1 (stereo not given) | inactive |
| CC(C)(C)c1ccc(-c2noc(CCC(=O)Nc3cccnc3)n2)cc1 | 0.0457 µM (active) |
| CCn1cc(C(=O)O)c(=O)c2cnc(N3CCN(C(=S)NC(=O)c4ccccc4)CC3)nc21 | 22.9 µM (active) |
